Results published in PubChem BioAssay AID1159580 (chemical genetic matrix, 2015).
In all, about 5,500 compounds went through this assay and about 2,000 (36%) were called active. Roughly 18% stayed inconclusive and do not appear here. No stated cut-off is given here; in the data, active means normalized growth mostly below about 0.91 (no sharp cut-off); inconclusive means no clear call, values can overlap the other calls; inactive means mostly above about 0.92. The list shows a part of the results.

Assay: chemical genetic growth profiling, strain panel (AID 1159580);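 further: tested at 20 µM; growth read once vehicle control cultures reached saturation at 30 °C; 1 = growth at the plate median or of vehicle wells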
Conditions: S. cerevisiae deletion strains, growth OD

Measured: normalized growth

COc1cc(-c2cc(=O)c3c(O)c(OC)c(OC)c(OC)c3o2)cc(OC)c1OC
inactive: locus YAL021C, strain ccr4, stronger effect = lower value 1.01 | locus YAL026C, strain drs2, stronger effect = lower value 1.01 | locus YAL030W, strain snc1, stronger effect = lower value 1.01 | locus YBL061C, strain skt5, stronger effect = lower value 1.01 | locus YBR009C, strain hhf1, stronger effect = lower value 1.01 | locus YBR023C, strain chs3, stronger effect = lower value 1.01 | locus YBR171W, strain sec66, stronger effect = lower value 1.01 | locus YBR231C, strain swc5, stronger effect = lower value 1.01 | locus YBR279W, strain paf1, stronger effect = lower value 0.998 | locus YCL011C, strain gbp2, stronger effect = lower value 1.01 | locus YCL016C, strain dcc1, stronger effect = lower value 1.01 | locus YCL061C, strain MRC1, stronger effect = lower value 1.03 | locus YCL069W, strain vba3, stronger effect = lower value 1.01 | locus YCR088W, strain abp1, stronger effect = lower value 1.01 | locus YDL005C, strain med2, stronger effect = lower value 1.02 | locus YDL040C, strain nat1, stronger effect = lower value 1.01 | locus YDR001C, strain nth1, stronger effect = lower value 1.01 | locus YDR069C, strain doa4, stronger effect = lower value 1.02 | locus YDR137W, strain rgp1, stronger effect = lower value 0.997 | locus YDR159W, strain sac3, stronger effect = lower value 1.03 | locus YDR195W, strain ref2 1.02 | locus YDR297W, strain sur2, stronger effect = lower value 1.01 | locus YDR334W, strain swr1, stronger effect = lower value 1.01 | locus YDR335W, strain msn5, stronger effect = lower value 1.03 | locus YDR392W, strain spt3, stronger effect = lower value 0.97 | locus YEL003W, strain gim4, stronger effect = lower value 1.01 | locus YEL037C, strain rad23, stronger effect = lower value 1.01 | locus YEL061C, strain CIN8 (second series), stronger effect = lower value 1.01 | locus YER015W, strain faa2, stronger effect = lower value 1.01 | locus YER016W, strain bim1, stronger effect = lower value 1.02 | locus YER111C, strain swi4, stronger effect = lower value 1 | locus YER155C, strain BEM2 (second series), stronger effect = lower value 1 | locus YFR010W, strain ubp6, stronger effect = lower value 1.01 | locus YGL167C, strain pmr1, stronger effect = lower value 1.02 | locus YGL173C, strain kem1, stronger effect = lower value 1.01 | locus YGL227W, strain vid30, stronger effect = lower value 1.01 | locus YGL240W, strain doc1, stronger effect = lower value 1.04 | locus YGL253W, strain hxk2, stronger effect = lower value 1 | locus YHR013C, strain ard1, stronger effect = lower value 1 | locus YHR027C, strain rpn1, stronger effect = lower value 1.01 | locus YHR142W, strain chs7, stronger effect = lower value 0.99 | locus YJL092W, strain hpr5, stronger effect = lower value 1.02 | locus YJL095W, strain BCK1 (second series), stronger effect = lower value 1.01 | locus YJL115W, strain asf1, stronger effect = lower value 1.01 | locus YJL129C, strain trk1, stronger effect = lower value 1 | locus YJL154C, strain vps35, stronger effect = lower value 1.01 | locus YJL164C, strain tpk1, stronger effect = lower value 0.999 | locus YJL166W, strain qcr8, stronger effect = lower value 1.01 | locus YJL187C, strain SWE1, stronger effect = lower value 1.01 | locus YKL160W, strain elf1, stronger effect = lower value 1.01 | locus YKR026C, strain gcn3, stronger effect = lower value 1.01 | locus YKR091W, strain srl3, stronger effect = lower value 1.01 | locus YLL001W, strain dnm1, stronger effect = lower value 1.02 | locus YLL026W, stronger effect = lower value 1.01 | locus YLL041C, strain sdh2, stronger effect = lower value 1.01 | locus YLR027C, strain aat2, stronger effect = lower value 1.01 | locus YLR221C, strain rsa3, stronger effect = lower value 1 | locus YLR258W, strain gsy2, stronger effect = lower value 1.01 | locus YLR262C, strain YPT6 (second series), stronger effect = lower value 1.01 | locus YLR320W, strain mms22, stronger effect = lower value 1.02 | locus YLR342W, strain FKS1, stronger effect = lower value 1.02 | locus YLR357W, strain rsc2, stronger effect = lower value 0.994 | locus YLR370C, strain arc18, stronger effect = lower value 1.02 | locus YLR384C, strain iki3, stronger effect = lower value 1.01 | locus YML120C, strain ndi1, stronger effect = lower value 1 | locus YMR058W, strain fet3, stronger effect = lower value 1 | locus YMR125W, strain sto1, stronger effect = lower value 0.999 | locus YMR129W, stronger effect = lower value 1.01 | locus YMR205C, strain PFK2, stronger effect = lower value 1.02 | locus YMR231W, strain pep5, stronger effect = lower value 1.01 | locus YNL071W, strain lat1, stronger effect = lower value 1 | locus YNL209W, strain ssb2, stronger effect = lower value 1 | locus YNL248C, strain rpa49, stronger effect = lower value 1 | locus YNL322C, strain KRE1 (second series), stronger effect = lower value 1.02 | locus YNR049C, strain mso1, stronger effect = lower value 1.01 | locus YOR001W, strain rrp6, stronger effect = lower value 0.999 | locus YOR070C, strain gyp1, stronger effect = lower value 1 | locus YOR080W, strain dia2, stronger effect = lower value 1.01 | locus YOR083W, strain WHI5, stronger effect = lower value 0.995 | locus YOR106W, strain vam3, stronger effect = lower value 1 | locus YOR265W, strain rbl2, stronger effect = lower value 1.01 | locus YOR270C, strain vph1, stronger effect = lower value 0.99 | locus YOR290C, strain snf2, stronger effect = lower value 0.933 | locus YPL051W, strain arl3, stronger effect = lower value 1 | locus YPL078C, strain atp4, stronger effect = lower value 0.999 | locus YPL106C, strain sse1, stronger effect = lower value 1.03 | locus YPL240C, strain hsp82, stronger effect = lower value 1.01
